Results published in paper PMC12820563, “FoxP3 forms a head-to-head dimer in vivo and stabilizes its multimerization on adjacent microsatellites”.
In all, about 16,000 sequences were measured (“rpm ratio (pull-down/input)”: median about 0.5, highest 2% from about 5.5 on). What follows is part of a selection rich in the highest values, with near analogues and random picks from the rest.

Target: T1, MBP-FoxP3dN (Mus musculus, UniProt Q99JB6 188-423)
T1 sequence: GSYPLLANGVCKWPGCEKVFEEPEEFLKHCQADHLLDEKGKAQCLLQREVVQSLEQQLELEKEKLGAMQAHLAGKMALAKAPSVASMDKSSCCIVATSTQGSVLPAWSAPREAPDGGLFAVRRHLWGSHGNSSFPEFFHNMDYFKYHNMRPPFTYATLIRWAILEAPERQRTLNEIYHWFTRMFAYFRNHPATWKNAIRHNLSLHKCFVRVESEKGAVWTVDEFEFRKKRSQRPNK
Assay: PD-seq (MBP pull-down with sequencing); 20 mM Tris-HCl pH 7.5, 100 mM NaCl, 1.5 mM MgCl2, 0.4 uM protein, 0.1 uM dsDNA library, 30 min, room temperature, amylose pull-down; high values mean tight binding
Conditions: protein: recombinant; tags: His6-MBP; chain copies: 2; dsDNA, one strand shown
How it was run: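 In Tris pH 7.5 buffer with NaCl and MgCl2, 0.4 µM His6-MBP-tagged mouse FoxP3 or FoxP1 fragment lacking the N-terminus, from E. coli, met 0.1 µM Klenow-filled double-stranded degenerate DNA library for 30 min at room temperature. Three washes on amylose resin followed capture of the complexes, then proteinase K release of DNA, PCR barcoding and Illumina sequencing. Binding is taken as pooled-replicate reads-per-million enrichment of pull-down relative to input.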

Sequence | binding signal
GATGATTGTTCTCCCAGCTGATGAATTTATTTTTTCGAGTAAACAAATTTTCCTAATCTTTCTGTTCAAGCGCCATCTAC | 4.63 RPM ratio (pull-down/input)
GATGATTGTTCTCCCAGCTGATGAATTTATTCTTTCGAGTAAACAAATTTTCCTAATCTTTCTGTTCAAGCGCCATCTAC | 0.542 RPM ratio (pull-down/input)
GATGATTGTTCTCCCAGCTGATGAATTAGACTCCTCGAGTAAACAAATTTTCCTAATCTTTCTGTTCAAGCGCCATCTAC | 0.422 RPM ratio (pull-down/input)
GATGATTGTTCTCCCAGCTGATGAATTAGTGCGATCGAGTAAACAAATTTTCCTAATCTTTCTGTTCAAGCGCCATCTAC | 0.851 RPM ratio (pull-down/input)
GATGATTGTTCTCCCAGCTGATGAATTTCGCCATTCGAGTAAACAAATTTTCCTAATCTTTCTGTTCAAGCGCCATCTAC | 5.04 RPM ratio (pull-down/input)
GATGATTGTTCTCCCAGCTGATGAATTTCCGGTATCGAGTAAACAAATTTTCCTAATCTTTCTGTTCAAGCGCCATCTAC | 0.44 RPM ratio (pull-down/input)
GATGATTGTTCTCCCAGCTGATGAATTGCTGTTATCGAGTAAACAAATTTTCCTAATCTTTCTGTTCAAGCGCCATCTAC | 2.06 RPM ratio (pull-down/input)
GATGATTGTTCTCCCAGCTGATGAATTCTAGACCTCGAGTAAACAAATTTTCCTAATCTTTCTGTTCAAGCGCCATCTAC | 0.236 RPM ratio (pull-down/input)
GATGATTGTTCTCCCAGCTGATGAATTGTTTTTATCGAGTAAACAAATTTTCCTAATCTTTCTGTTCAAGCGCCATCTAC | 3.74 RPM ratio (pull-down/input)
GATGATTGTTCTCCCAGCTGATGAATTCCTCCGTTCGAGTAAACAAATTTTCCTAATCTTTCTGTTCAAGCGCCATCTAC | 0.255 RPM ratio (pull-down/input)
GATGATTGTTCTCCCAGCTGATGAATTTGTTGAGTCGAGTAAACAAATTTTCCTAATCTTTCTGTTCAAGCGCCATCTAC | 5.53 RPM ratio (pull-down/input)
GATGATTGTTCTCCCAGCTGATGAATTCGCAGCTTCGAGTAAACAAATTTTCCTAATCTTTCTGTTCAAGCGCCATCTAC | 0.653 RPM ratio (pull-down/input)
GATGATTGTTCTCCCAGCTGATGAATTTGTTAGCTCGAGTAAACAAATTTTCCTAATCTTTCTGTTCAAGCGCCATCTAC | 6.55 RPM ratio (pull-down/input)
GATGATTGTTCTCCCAGCTGATGAATTGTTTACCTCGAGTAAACAAATTTTCCTAATCTTTCTGTTCAAGCGCCATCTAC | 7.12 RPM ratio (pull-down/input)
GATGATTGTTCTCCCAGCTGATGAATTGTATGTGTCGAGTAAACAAATTTTCCTAATCTTTCTGTTCAAGCGCCATCTAC | 3.75 RPM ratio (pull-down/input)
GATGATTGTTCTCCCAGCTGATGAATTTGTGTGGTCGAGTAAACAAATTTTCCTAATCTTTCTGTTCAAGCGCCATCTAC | 5.5 RPM ratio (pull-down/input)
GATGATTGTTCTCCCAGCTGATGAATTGGCGACGTCGAGTAAACAAATTTTCCTAATCTTTCTGTTCAAGCGCCATCTAC | 0.41 RPM ratio (pull-down/input)
GATGATTGTTCTCCCAGCTGATGAATTCCGCAATTCGAGTAAACAAATTTTCCTAATCTTTCTGTTCAAGCGCCATCTAC | 4.91 RPM ratio (pull-down/input)

Sequence | binding signal
GATGATTGTTCTCCCAGCTGATGAATTACTGTTCTCGAGTAAACAAATTTTCCTAATCTTTCTGTTCAAGCGCCATCTAC | 0.662 RPM ratio (pull-down/input)
GATGATTGTTCTCCCAGCTGATGAATTTGTGTACTCGAGTAAACAAATTTTCCTAATCTTTCTGTTCAAGCGCCATCTAC | 6.72 RPM ratio (pull-down/input)
GATGATTGTTCTCCCAGCTGATGAATTGTGTGCGTCGAGTAAACAAATTTTCCTAATCTTTCTGTTCAAGCGCCATCTAC | 2.16 RPM ratio (pull-down/input)
GATGATTGTTCTCCCAGCTGATGAATTCTCCATGTCGAGTAAACAAATTTTCCTAATCTTTCTGTTCAAGCGCCATCTAC | 0.249 RPM ratio (pull-down/input)
GATGATTGTTCTCCCAGCTGATGAATTATGTCTGTCGAGTAAACAAATTTTCCTAATCTTTCTGTTCAAGCGCCATCTAC | 1.14 RPM ratio (pull-down/input)
GATGATTGTTCTCCCAGCTGATGAATTTATTTATTCGAGTAAACAAATTTTCCTAATCTTTCTGTTCAAGCGCCATCTAC | 5.86 RPM ratio (pull-down/input)
GATGATTGTTCTCCCAGCTGATGAATTGTGACAGTCGAGTAAACAAATTTTCCTAATCTTTCTGTTCAAGCGCCATCTAC | 0.817 RPM ratio (pull-down/input)
GATGATTGTTCTCCCAGCTGATGAATTGCGCCTTTCGAGTAAACAAATTTTCCTAATCTTTCTGTTCAAGCGCCATCTAC | 6.82 RPM ratio (pull-down/input)
GATGATTGTTCTCCCAGCTGATGAATTGTTGTTTTCGAGTAAACAAATTTTCCTAATCTTTCTGTTCAAGCGCCATCTAC | 7.89 RPM ratio (pull-down/input)
GATGATTGTTCTCCCAGCTGATGAATTGTGCCATTCGAGTAAACAAATTTTCCTAATCTTTCTGTTCAAGCGCCATCTAC | 6.37 RPM ratio (pull-down/input)
GATGATTGTTCTCCCAGCTGATGAATTCTGGGGGTCGAGTAAACAAATTTTCCTAATCTTTCTGTTCAAGCGCCATCTAC | 0.456 RPM ratio (pull-down/input)
GATGATTGTTCTCCCAGCTGATGAATTTGCAAATTCGAGTAAACAAATTTTCCTAATCTTTCTGTTCAAGCGCCATCTAC | 0.496 RPM ratio (pull-down/input)
GATGATTGTTCTCCCAGCTGATGAATTGTTGTTCTCGAGTAAACAAATTTTCCTAATCTTTCTGTTCAAGCGCCATCTAC | 7.17 RPM ratio (pull-down/input)
GATGATTGTTCTCCCAGCTGATGAATTGTGTGTGTCGAGTAAACAAATTTTCCTAATCTTTCTGTTCAAGCGCCATCTAC | 5.21 RPM ratio (pull-down/input)
GATGATTGTTCTCCCAGCTGATGAATTATTAGGTTCGAGTAAACAAATTTTCCTAATCTTTCTGTTCAAGCGCCATCTAC | 0.47 RPM ratio (pull-down/input)
GATGATTGTTCTCCCAGCTGATGAATTGCTTTACTCGAGTAAACAAATTTTCCTAATCTTTCTGTTCAAGCGCCATCTAC | 1.22 RPM ratio (pull-down/input)
GATGATTGTTCTCCCAGCTGATGAATTATGCCTATCGAGTAAACAAATTTTCCTAATCTTTCTGTTCAAGCGCCATCTAC | 2.91 RPM ratio (pull-down/input)
GATGATTGTTCTCCCAGCTGATGAATTGTATCTTTCGAGTAAACAAATTTTCCTAATCTTTCTGTTCAAGCGCCATCTAC | 1.68 RPM ratio (pull-down/input)
